SMILES strings stand for the structures. In all, about 110,000 compounds went through this assay and about 190 (0.17%) were called active. Only a selection was taken, and actives are over-represented in it overall. Measured potencies and affinities stand elsewhere. Unmarked numbers belong to inactive results. Cut-off read from the data, not from the text of the source: active = inhibition above about 50%; inactive = the rest.

Dual specificity protein phosphatase 6 (Rattus norvegicus), sequence (Q64346 whole entry, looked up): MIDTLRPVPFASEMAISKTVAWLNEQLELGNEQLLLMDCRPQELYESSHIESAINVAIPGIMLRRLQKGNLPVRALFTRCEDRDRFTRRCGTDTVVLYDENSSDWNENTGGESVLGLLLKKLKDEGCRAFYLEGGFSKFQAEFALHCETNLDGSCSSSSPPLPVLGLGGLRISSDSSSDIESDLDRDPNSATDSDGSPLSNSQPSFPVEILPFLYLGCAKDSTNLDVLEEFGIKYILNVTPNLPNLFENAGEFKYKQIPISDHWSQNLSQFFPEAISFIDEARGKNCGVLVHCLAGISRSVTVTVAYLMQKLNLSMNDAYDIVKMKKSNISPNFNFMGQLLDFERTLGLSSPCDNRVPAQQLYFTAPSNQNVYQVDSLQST

This experiment concerns the target Dual specificity protein phosphatase 6 (Rattus norvegicus) (UniProt Q64346). Briefly: MKP-3 phosphatase inhibitors, primary screen, biochemical, rat enzyme, in vitro (AID 425).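 Note: plate controls were vehicle for no effect and reference inhibitor for full effect.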 To be noted: recombinant MKP-3 phosphatase activity, fluorescence; at 20 µM; stronger effect = higher value.
The inhibition is the change of the read-out against control, counted positive when it falls. Regarding `CN(C)c1ccc(C=C2C(=O)NC(=S)N(c3ccccc3F)C2=O)cc1`, the inhibition is -0.6%. `O=C(COc1ccc(Cl)cc1)N1CCN(Cc2ccc([N+](=O)[O-])cc2)CC1`: the inhibition was -0.9%. The figure for `C=CCN1C(=O)/C(=C\c2cccn2-c2ccc([N+](=O)[O-])cc2)C(=O)NC1=S` is 37.5%; for `Cc1ccc(C=C2C(=O)NC(=S)N(c3ccccc3F)C2=O)s1` it is 3%.

Regarding `CN1C(=O)NC(=O)/C(=C/c2ccc(Br)o2)C1=O`, the inhibition is 6%. With `CCOc1ccc(N2C(=O)/C(=C/c3ccc(C)cc3)C(=O)NC2=S)cc1`, the inhibition is 2.5%.

On to `CCOc1ccc(N2C(=O)/C(=C/c3ccc(C)o3)C(=O)NC2=S)cc1`, for which the inhibition is 13.5%. The figure for `CN(C)C(=O)Oc1ccc([N+](=O)[O-])cc1` is -1.2%. The figure for `CCN1CCN(c2ccc(C(F)(F)F)cn2)CC1` is 2.1%; for `O=C1NC(=O)N(c2ccc(Cl)cc2)C(=O)/C1=C/c1ccc(Br)o1` it is 41.4%.

As for `Cn1cccc1/C=C1/C(=O)NC(=S)N(c2ccc(Cl)cc2)C1=O`, the inhibition was 77.8% (active). In the case of `Cc1cc(OCc2ccc(F)cc2)c2c3c(c(=O)oc2c1)CCCC3` it was 2.6%; in that of `O=C1NC(=S)N(c2ccc(Cl)cc2)C(=O)/C1=C/c1ccc(-c2ccccc2C(=O)O)o1`, 6.3%; in that of `CCOc1ccc(N2C(=O)NC(=O)/C(=C\c3ccc(C)o3)C2=O)cc1`, 3.6%. For the molecule `COC(=O)CCCNC(=O)CN1CC(c2ccccc2)CC1=O` (stereo not given), the inhibition was -1.1%. For `C=CCN1C(=O)/C(=C\c2cccn2-c2cccc([N+](=O)[O-])c2)C(=O)NC1=S`, the inhibition was 94.7% (active). `Oc1ccc(CC2CC3CCN2CC3)cc1O` (stereo not given): the inhibition was -5.2%. Turning to `CN1C(=O)NC(=O)/C(=C/c2ccc(I)o2)C1=O`, the inhibition is -0.4%.

On to `Cc1ccc(C=C2C(=O)N(C)C(=O)N(C)C2=O)o1`, for which the inhibition is -11.1%. Regarding `O=C1NC(=S)N(c2cccc(Br)c2)C(=O)/C1=C/c1cccs1`, the inhibition was 5.7%. `CC(C)N1CCN(Cc2cc(Br)ccc2O)CC1`: the inhibition was -1.8%. In the case of `O=C(c1cc2c(s1)CCCC2)N1CCC2(CC1)OCCO2` it was -11.3%; in that of `Cn1cc(/C=C2\C(=O)NC(=O)N(Cc3ccccc3)C2=O)c2ccccc21`, 2.1%. Consider `COc1ccc(CN2C(=O)NC(=O)/C(=C\c3ccoc3)C2=O)cc1`, for which the inhibition is 5.2%. In the case of `C=CCN1C(=O)/C(=C\c2ccc(C)o2)C(=O)NC1=S`, the inhibition is 8.6%.

On to `CCOc1ccc(N2C(=O)/C(=C/c3ccco3)C(=O)NC2=S)cc1`, for which the inhibition is 107% (active). Take `CCOc1ccc(N2C(=O)/C(=C/c3ccc(Br)o3)C(=O)NC2=S)cc1`: the inhibition is 104% (active). Consider `CCOc1ccc(N2C(=O)/C(=C/c3cc(Cl)ccc3O)C(=O)NC2=S)cc1`, for which the inhibition was 4.8%. With `CC(C)c1ccc(N2C(=O)NC(=O)/C(=C/c3ccco3)C2=O)cc1`, the inhibition is 4.9%. Turning to `CC1CCC(C(=O)NC(C(=O)N2CCC3(CC2)OCCO3)C(C)C)CC1` (stereo not given), the inhibition was -15.8%. Consider `CCN1C(=O)/C(=C/c2ccoc2)C(=O)NC1=S`, for which the inhibition was 107% (active). Regarding `CCC1(C)CC(CCNCc2ccccc2)(c2ccc(C)cc2)CCO1` (stereo not given), the inhibition is -4%. In the case of `O=C(Nc1cccc(OC(=O)N2CCOCC2)c1)N1CCOCC1` it was 0.2%; in that of `O=C1NC(=S)N(c2ccccc2F)C(=O)C1=Cc1ccco1`, 99% (active).

Turning to `CN1C(=O)C(=Cc2cccn2-c2cccc([N+](=O)[O-])c2)C(=O)N(C)C1=O`, the inhibition is 4.9%. `CN(C)C(=O)Oc1ccc(OC(=O)c2ccccc2)cc1`: the inhibition was -6.4%. The figure for `Cc1ccc2nc3c(cc2c1)CC1(C(=O)N(C)C(=O)N(C)C1=O)C1CCCCN31` (stereo not given) is -20.3%. With `COc1ccc(N2C(=O)/C(=C/c3ccc(I)o3)C(=O)NC2=S)cc1`, the inhibition was 108% (active). In the case of `O=C1NC(=S)N(c2cccc(Br)c2)C(=O)/C1=C/c1ccco1`, the inhibition is 108% (active). Take `O=C1NC(=S)N(c2cccc(Cl)c2)C(=O)/C1=C/c1ccc(Cl)cc1`: the inhibition is -0.2%. In the case of `O=[N+]([O-])c1ccc(N2CCNCC2)cc1NCCOc1ccccc1`, the inhibition is 3.6%.

For `CCOC(=O)C1CCN(/C=C2/C(=O)NC(=O)N(Cc3ccco3)C2=O)CC1`, the inhibition is -5.2%.

Turning to `CN1CCN(c2ccc(NC(=O)C(C)(C)C)cc2)CC1`, the inhibition was -2.3%. In the case of `CCOc1c(P(=S)(N(C)C)N(C)C)c(C)nn1-c1ccccc1` it was -4.3%; in that of `Clc1ccc(CCNCc2ccc3c(c2)OCO3)c(Cl)c1`, 1.1%; in that of `CCOc1ccc2ccccc2c1/C=C1\C(=O)NC(=S)N(c2ccccc2)C1=O`, 0.5%.

For `CCN1C(=O)/C(=C/c2ccc(OC)c3ccccc23)C(=O)NC1=S`, the inhibition was 2.2%. For `O=[N+]([O-])c1ccc(N2CCN(Cc3ccccc3)CC2)c(Cl)c1`, the inhibition was -2.4%. In the case of `O=c1c2ccccc2nc(-c2ccccc2F)n1-c1ccc(Cl)cc1`, the inhibition is 3.1%. Consider `O=C1NC(=O)C(=Cc2ccc(OCc3cccc(C(=O)O)c3)cc2)C(=O)N1`, for which the inhibition is -1%.

As for `O=C1N(CN2CCOCC2)c2ccccc2C1(O)c1c[nH]c2ccccc12` (stereo not given), the inhibition was 0.3%. As for `C=CCN1C(=O)NC(=O)C(=Cc2cccn2C)C1=O`, the inhibition was 2.3%. `O=C1c2ccccc2C2(c3ccc(Cl)cc3)NCCN12` (stereo not given): the inhibition was -7.5%. On to `C=CCN1C(=O)/C(=C\C=C\c2ccco2)C(=O)NC1=S`, for which the inhibition was 83.7% (active). In the case of `O=C1NC(=S)N(c2ccccc2)C(=O)/C1=C/c1ccco1` it was 102% (active); in that of `O=C1NC(=O)N(c2cccc(Br)c2)C(=O)/C1=C/c1ccco1`, 97.8% (active); in that of `O=C1NC(=S)N(c2cccc(Br)c2)C(=O)/C1=C/C=C/c1ccccc1`, 11.1%.

`O=C1NC(=S)N(c2ccc(F)cc2)C(=O)/C1=C/c1ccc(Br)o1`: the inhibition was 90.9% (active). `O=C(c1ccc(N2N=N2)cc1)c1ccc(N2N=N2)cc1`: the inhibition was -3.2%.

For `O=C1NC(=O)N(Cc2ccccc2)C(=O)/C1=C\C=C\c1ccco1`, the inhibition was 3.4%. For `CN1CCN(Cc2nc3ccccc3n2C)CC1`, the inhibition was -3%. Take `Cc1cccc(N2C(=O)NC(=O)C(=Cc3ccco3)C2=O)c1`: the inhibition was 2.3%. Regarding `CCN1C(=O)/C(=C/c2cccn2C)C(=O)NC1=S`, the inhibition is 108% (active). The figure for `CCCc1[nH]nc2c1C1(C(=O)N(CC(N)=O)c3ccccc31)C(C(=O)OC)=C(N)O2` (stereo not given) is -2.9%; for `Cc1ccccc1C(=O)Nc1cc(Cl)c([N+](=O)[O-])cc1Cl` it is 1.4%. Regarding `CN(CN1C(=O)C(=O)c2cc([N+](=O)[O-])ccc21)[N+](=O)[O-]`, the inhibition was 86.6% (active).

Consider `O=C1NC(=O)N(c2ccccc2)C(=O)/C1=C/c1ccoc1`, for which the inhibition was 4.9%. As to `CCC1(c2ccccc2)C(=O)NC(=O)N(C(=O)c2cccc(F)c2)C1=O` (stereo not given), the inhibition is -3.3%. Consider `COc1ccc(N2C(=O)/C(=C/c3ccc(-c4cc(C(=O)O)ccc4Cl)o3)C(=O)NC2=S)cc1`, for which the inhibition was 9.5%. With `O=C1NC(=S)N(c2ccc(Br)cc2)C(=O)/C1=C/c1ccc(-c2ccccc2C(=O)O)o1`, the inhibition was 4.4%.

For the origin of these results see PubChem BioAssay AID425 (Sanford-Burnham Center for Chemical Genomics, 2006).
